Data on 36 compounds can be found in PubChem BioAssay (NCATS).

SMILES strings stand for the structures. Inconclusive results are not listed. Activity calls are given as the source filed them. The call rests on the fitted dose curve; tested in HEK293 reporter line.
On the % scale 0 is the no-effect control and ±100 the full control effect; potency means the concentration at half of the fitted maximal effect.

One test can be described thus: qHTS for Inhibitors of the Functional Ribonucleoprotein Complex (vRNP) of Lassa (LASV) Arenavirus: LASV Primary Screen - GLuc reporter signal (AID 1347082). Further: nearly all actives have a fitted effect of over 60% in size. Conditions: LASV minigenome vRNP, Gaussia luciferase reporter; series mostly up to 57.5 µM; activity change, negative = inhibition: at the top concentration.
For `Fc1cc(-c2cccc3ncc(-c4cnn(C5CCNCC5)c4)nc23)cc(F)c1CN1CCOCC1`, the Potency was 24.3 µM (active).

As for `N#Cc1ccc(COC[C@H]2O[C@@H](n3c(NCc4ccc(Cl)c(Cl)c4)nc4c(N)ncnc43)[C@@H](O)[C@@H]2O)cc1`, the “activity change, negative = inhibition” value was -3.68% (inactive).

With `O=c1[nH]nc(Sc2ncc([N+](=O)[O-])s2)n1-c1ccc2c(c1)OCCO2`, the “activity change, negative = inhibition” value is -26.3% (inactive).

Regarding `COC[C@H]1OC(=O)c2coc3c2[C@@]1(C)C1=C(C3=O)[C@@H]2CC[C@H](O)[C@@]2(C)C[C@@H]1OC(C)=O`, the “activity change, negative = inhibition” value was -9.95% (inactive). For the compound `O=S(=O)(N=Cc1c(O)ccc2ccccc12)c1cccs1`, the “activity change, negative = inhibition” value was 24.6% (inactive). For the compound `CC(C)OC(=O)C1=CN(C(=O)c2ccc(F)c(F)c2)CC(C)(C)c2c1[nH]c1ccccc21`, the “activity change, negative = inhibition” value is -21.8% (inactive). For the compound `CCN(CC)c1ccc(C(=C2C=CC(=[N+](CC)CC)C=C2)c2cc(S(=O)(=O)O)ccc2S(=O)(=O)[O-])cc1`, the “activity change, negative = inhibition” value was -1.83% (inactive). For `COc1ccc(N(C(=O)Oc2c(C)cccc2C)c2ccnc(Nc3ccc(N4CCN(C)CC4)cc3)n2)c(OC)c1`, the “activity change, negative = inhibition” value was -44.8% (inactive). With `CNC(=O)c1cc(Oc2ccc(NC(=O)Nc3ccc(Cl)c(C(F)(F)F)c3)c(F)c2)ccn1`, the “activity change, negative = inhibition” value is -12.6% (inactive).

The nature of a further test: qHTS for Inhibitors of the Functional Ribonucleoprotein Complex (vRNP) of Lassa (LASV) Arenavirus: Viability assay - alamar blue signal for LASV Primary Screen (AID 1347083). Further: nearly all actives have a fitted effect of over 80% in size. The note with it: cell viability, alamar blue fluorescence (LASV minigenome counter-screen); series mostly up to 57.5 µM; activity change, negative = reduced viability: at the top concentration.
In the case of `CCCCc1nc2cc(C=CC(=O)NO)ccc2n1CCN(CC)CC`, the Potency is 6.85 µM (active). The same measure, in the same setting: as for `CN(C)CCCNC(=O)c1ccc(-c2cc(O)c3ncccc3c2)cc1`, the figure is 38.5 µM (active); as for `O=C1C(Cl)=C(NCCN2CCOCC2)C(=O)c2ncccc21`, 34.3 µM (active); as for `C[C@]1(CO)CN(c2cc(C(=O)Nc3ccc4c(c3)-c3c(c(C(N)=O)nn3-c3ccc(F)cc3)CC4)c(Cl)cn2)C[C@@]1(C)CO`, 1.72 µM (active).

On to `Cc1[nH]c2ccccc2c1CCNCc1ccc(C=CC(=O)NO)cc1`, for which the Potency is 0.863 µM (active).

Turning to `CC=C1NC(=O)[C@H]2CSSCCC=C[C@H](CC(=O)N[C@H](C(C)C)C(=O)N2)OC(=O)[C@H](C(C)C)NC1=O`, the Potency is 0.0968 µM (active). As for `CC(C)c1ccc(Cn2ccc3c4c(N)nc(NC5CC5)nc4ccc32)cc1`, the Potency is 7.69 µM (active). With `CCn1c(-c2nonc2N)nc2c(C#CC(C)(C)O)ncc(OC[C@H]3CCCNC3)c21`, the Potency is 0.0611 µM (active).

In the case of `Cc1cc(Nc2cc(N3CCN(C)CC3)nc(Sc3ccc(NC(=O)C4CC4)cc3)n2)n[nH]1`, the Potency is 19.3 µM (active).

As for `CC[C@H](Nc1ncnc2nc[nH]c12)c1nc2cccc(F)c2c(=O)n1-c1ccccc1`, the Potency is 24.3 µM (active). In the case of `Nc1ccc(C(=O)c2cc3c(ccc4ccccc43)[nH]2)cc1`, the Potency is 17.2 µM (active). For `CN(c1ncccc1CNc1nc(Nc2ccc3c(c2)CC(=O)N3)ncc1C(F)(F)F)S(C)(=O)=O`, the Potency is 24.3 µM (active). Take `CN1CCN(c2ccc3nc(-c4c(N)c5c(F)cccc5[nH]c4=O)[nH]c3c2)CC1`: the Potency was 2.17 µM (active). Take `Cn1c(=O)c(F)c(Nc2ccc(I)cc2F)c2c(=O)n(C[C@@H](O)CO)cnc21`: the Potency was 4.85 µM (active). With `Cc1cc(Nc2cc(N3CCN(C)CC3)nc(C=Cc3ccccc3)n2)n[nH]1`, the Potency was 8.85 µM (active). Same read-out and setting: as for `Nc1ccccc1NC(=O)c1ccc(CNC(=O)OCc2cccnc2)cc1`, the figure is 12.2 µM (active); as for `Cc1cccc(C=NNc2cc(N3CCOCC3)nc(OCCc3ccccn3)n2)c1`, 1.93 µM (active).

On to `COc1cc2c(Oc3ccc(NC(=O)C4(C(=O)Nc5ccc(F)cc5)CC4)cc3F)ccnc2cc1OCCCN1CCOCC1`, for which the Potency is 21.7 µM (active). The same measure, in the same setting: next, `COc1cc(=C2C=c3ccccc3=N2)[nH]c1=Cc1[nH]c(C)cc1C`: 21.7 µM (active); `CN1CCC(CNc2ccc3ncc(-c4cccc(OC(F)(F)F)c4)n3n2)CC1`: 17.2 µM (active); `C#Cc1cccc(Nc2ncnc3cc(OC)c(OCCCCCCC(=O)NO)cc23)c1`: 3.43 µM (active). As to `CCCS(=O)(=O)Nc1ccc(F)c(C(=O)c2c[nH]c3ncc(Cl)cc23)c1F`, the Potency is 12.2 µM (active).

In the case of `O=C(c1ccc(Nc2nccc(-c3cc4ccccc4s3)n2)cc1)N1CCC(N2CCCC2)CC1`, the Potency is 21.7 µM (active). The same measure, in the same setting: next, `CC[C@@H]1C(=O)N(C)c2cnc(Nc3ccc(C(=O)NC4CCC(N5CCN(CC6CC6)CC5)CC4)cc3OC)nc2N1C(C)C` (stereo partly specified): 0.0968 µM (active).

Consider `Cc1ccc(C(=O)N(CCCN)[C@@H](c2nc3cc(Cl)ccc3c(=O)n2Cc2ccccc2)C(C)C)cc1`, for which the “activity change, negative = reduced viability” value is -75.6% (inactive).

On to `Cc1ccc(C(=O)Nc2ccc(CN3CCN(C)CC3)c(C(F)(F)F)c2)cc1C#Cc1cnc2cccnn12`, for which the Potency is 1.22 µM (active).

For `Nc1nc(Nc2ccc(S(N)(=O)=O)cc2)nn1C(=O)c1c(F)cccc1F`, the Potency was 24.3 µM (active).
